Hits are enriched below; roughly 10% of the tested compounds scored in any of these assays.
GPT2 inhibitor – Primary qHTS assay for inhibitors of Glutamate pyruvate transaminase 2 (GPT2). Alanine aminotransferase 2 (Homo sapiens), Q8TD30. Recombinant GPT2, coupled pyruvate oxidase/HRP Amplex Red fluorescence. Potency, µM (highest dose often 57.7 µM), hits mostly inhibitors. 0.25% of 100,000 active; also: nearly all actives have a fitted effect of over 60% in size
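GPT2 10ng/uL, a-KG 250uM, L-Ala 2mM, HEPES pH7.5 + 0.0001% Tween; 30 min RT. Then Amplex mix (PO/HRP/ThPP), 30 min RT dark, fluorescence. AOA 50uM used as positive control.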
HEK cytotox – Cytotoxic Profiling in HEK 293 Cell Line of Diverse Libraries Using Quantitative High-Throughput Screening; 6.6% of 94,000 active; Potency, µM (doses to about 115 µM), usual class: inhibitors; AID 1345083, 2018; HEK 293 viability, ATP luminescence (CellTiter-Glo), 48-72 h; also: nearly all actives have a fitted effect of over 60% in size
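HEK 293 cells seeded at 250 cells/well were exposed to compound for 48 or 72 hr at 37 degree Celsius. Viability taken as ATP content by CellTiter-Glo luminescence.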
NPR1 antag – Natriuretic polypeptide receptor (hNpr1) antagonism - Primary qHTS; HEK293 hNpr1 GloSensor cGMP, ANP-stimulated luminescence; AID 1347048, 2019; Potency, µM (series often up to 46.3 µM), actives largely listed as inhibitors; Atrial natriuretic peptide receptor 1 (Homo sapiens), P16066; 1.6% of 76,000 active; calls by dose curve; also: nearly all actives have a fitted effect of over 60% in size
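Compound pre-incubated 30 min at room temperature on GloSensor-loaded HEK293 cells stably carrying hNpr1 and the pGS-40F cGMP biosensor. Stimulation uses hNppA at 0.1 nM final; luminescence is taken at baseline and 20 min post-agonist.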
FLuc inh – Firefly luciferase inhibition profiling of diverse chemical library using quantitative high-throughput screening; purified P. pyralis luciferase, luminescence, biochemical; Potency, µM (titrated, usually from 115 µM), usual class: inhibitors; AID 1347043, 2019; Luciferin 4-monooxygenase (Photinus pyralis), P08659; 2.5% of 76,000 active; also: nearly all actives have a fitted effect of over 65% in size
Target sequence (P08659 whole entry, looked up): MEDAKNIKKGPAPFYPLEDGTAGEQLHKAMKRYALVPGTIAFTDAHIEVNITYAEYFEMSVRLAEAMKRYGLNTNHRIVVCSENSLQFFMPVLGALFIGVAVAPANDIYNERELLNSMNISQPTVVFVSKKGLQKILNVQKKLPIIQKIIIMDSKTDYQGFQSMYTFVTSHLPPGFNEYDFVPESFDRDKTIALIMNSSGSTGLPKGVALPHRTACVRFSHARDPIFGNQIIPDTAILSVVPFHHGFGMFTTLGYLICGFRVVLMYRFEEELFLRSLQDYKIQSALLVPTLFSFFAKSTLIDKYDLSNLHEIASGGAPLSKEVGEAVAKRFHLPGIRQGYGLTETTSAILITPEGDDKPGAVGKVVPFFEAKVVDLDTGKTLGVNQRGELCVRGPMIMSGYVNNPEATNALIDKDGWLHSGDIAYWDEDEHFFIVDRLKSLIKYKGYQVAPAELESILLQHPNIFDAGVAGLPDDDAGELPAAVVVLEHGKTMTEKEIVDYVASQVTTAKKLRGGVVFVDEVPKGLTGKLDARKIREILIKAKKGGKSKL
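Inhibitors were tested against purified firefly luciferase in a biochemical, low-substrate format (both substrates at 10uM) and luminescence measured with a CCD imager.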
NIH3T3 tox – Cytotoxic Profiling in NIH 3T3 Cell Line of Diverse Libraries Using Quantitative High-Throughput Screening; 4.3% of 94,000 active; Potency, µM (doses to about 96.7 µM), hits mostly inhibitors; NIH 3T3 viability, CellTiter-Glo ATP luminescence, 48-72 h; AID 1345082, 2018; also: nearly all actives have a fitted effect of over 55% in size
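Cytotoxicity is measured as loss of cellular ATP: NIH 3T3 cells (400/well) are exposed to compound for 48 or 72 hr at 37 °C, then CellTiter-Glo luminescence is imaged after 10 min at room temperature.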
NPR1 antag cnf – Natriuretic polypeptide receptor (hNpr1) antagonism - Confirmation. Potency, µM (titrated, usually from 57.6 µM), usual class: inhibitors. shares compounds with NPR1 antag. 76% of 1,400 active. HEK293 hNpr1 cGMP GloSensor luminescence, ANP-stimulated; calls by dose curve; also: nearly all actives have a fitted effect of over 70% in size
NPR2 antag – Natriuretic polypeptide receptor (hNpr2) antagonism - Subtype selectivity assay; shares compounds with NPR1 antag; HEK293 hNpr2 GloSensor cGMP luminescence, CNP-stimulated; Potency, µM (titrated, usually from 57.6 µM), usual class: inhibitors; 67% of 1,400 active; AID 1347046, 2019; calls by dose curve; also: nearly all actives have a fitted effect of over 70% in size
FLuc counter – Natriuretic polypeptide receptor (hNpr1) antagonism - Confirmation firefly luciferase (FLuc) inhibition counterscreen; shares compounds with NPR1 antag; purified FLuc enzyme, luminescence, Km substrate; Potency, µM (highest dose often 57.6 µM), actives largely listed as inhibitors; 0.7% of 1,400 active
GloSensor ctrl – Natriuretic polypeptide receptor (hNpr1) antagonism - Counterscreen GloSensor control cell line. shares compounds with NPR1 antag. HEK293 GloSensor cGMP, SNP-stimulated, luminescence. Potency, µM (series often up to 57.6 µM), actives largely listed as inhibitors. 69% of 1,400 active. AID 1347051, 2019; calls by dose curve; also: nearly all actives have a fitted effect of over 70% in size
Of the large screens only hits and unclear results are named; the others gave an inactive call (follow-up assays come after a bar, where shown); ! = not active in a repeat. Unless noted, calls follow the shape of the dose curve; as a rule, active = well fitted curve in the direction sought with a large enough effect; inconclusive = small, poorly fitted or top-dose-only effect, or another doubt; inactive = no such curve, though single readings can be large; an effect the other way counts as inactive or inconclusive.

Cc1nn(-c2ccc(C(F)(F)F)cc2)c(C)c1[C@@H]1C=C[C@@H](NC(=O)C2CCCCC2)C1	HEK cytotox inconclusive, NPR1 antag inconclusive, NIH3T3 tox inconclusive
Cc1ccsc1C(=O)N1CCC(Oc2ccccc2)C1 (stereo not drawn)	HEK cytotox inconclusive (no result: NPR1 antag, FLuc inh)
CN(Cc1cccnc1)C(=O)CCC[C@H]1NC[C@@H]2C[C@H]1CN(Cc1ccccc1)C2	none
CC(C(=O)N1CCOCC1)N1C(=O)COc2ccc(C(=O)COc3ccc(Cl)cc3)cc21 (stereo not drawn)	HEK cytotox inconclusive
c1cc(CN2CCNc3cc(-c4ccsc4)ncc3C2)ccn1	HEK cytotox inconclusive, FLuc inh inconclusive
CCC(Cn1cnc(-c2ccccc2)c1-c1ccc(C#N)cc1)N1CCN(C)CC1 (stereo not drawn)	HEK cytotox 79µM, NPR1 antag 11µM, NIH3T3 tox inconclusive | NPR1 antag cnf 24µM | NPR2 antag 17µM | FLuc counter inactive | GloSensor ctrl inactive
COc1ccc(CCNC(=O)c2ccc3oc(-c4ccccn4)nc3c2)cc1	HEK cytotox inconclusive, NIH3T3 tox inconclusive (no result: NPR1 antag, FLuc inh)
CC(C)c1ccc(CC(=O)N2CCCc3ncc(C(=O)Nc4ccccn4)cc32)cc1	HEK cytotox 31.6µM, NPR1 antag 20µM, NIH3T3 tox 100µM | NPR1 antag cnf 11.1µM | NPR2 antag 17.7µM | FLuc counter inactive | GloSensor ctrl 11.1µM
CCCNC(=O)c1cc(-c2ccc(F)cc2)cn1C	NPR1 antag inconclusive | NPR1 antag cnf inactive | NPR2 antag inactive | FLuc counter inactive | GloSensor ctrl inactive
COc1cc(F)cc(-c2cnc3[nH]cc(CC(=O)N4CCOCC4)c3c2)c1	HEK cytotox inconclusive, NPR1 antag 6.31µM, NIH3T3 tox inconclusive | NPR1 antag cnf 3.14µM | NPR2 antag 17.7µM | FLuc counter inconclusive | GloSensor ctrl 7.89µM
COc1ccc(C(=O)N2CCC(Cc3nc(-c4ccccc4)no3)CC2)cc1F	HEK cytotox inconclusive, NPR1 antag 3.16µM, NIH3T3 tox inconclusive | NPR1 antag cnf 3.06µM | NPR2 antag 3.06µM | FLuc counter inactive | GloSensor ctrl 3.06µM
COc1ccc(C(=O)Nc2ccc3c(c2)CN(Cc2ccc(OC)cc2OC)C(=O)C(C)O3)cc1 (stereo not drawn)	HEK cytotox inconclusive
O=C(c1cccc(F)c1)N1CCC(Cc2nc(-c3ccccc3)no2)CC1	HEK cytotox inconclusive, NPR1 antag 6.3µM, NIH3T3 tox inconclusive | NPR1 antag cnf 6.9µM | NPR2 antag 9.7µM | FLuc counter inactive | GloSensor ctrl 6.9µM
O=C(c1ccc(C(F)(F)F)cc1)N1CCn2c(nn(-c3ccncc3)c2=O)C1	HEK cytotox inconclusive, NPR1 antag inconclusive, NIH3T3 tox inconclusive | NPR1 antag cnf 24.3µM | NPR2 antag inconclusive | FLuc counter inactive | GloSensor ctrl 21.7µM
COc1cccc(-c2ccc(CN3CCCC(c4nc5ccc(C)cc5c(=O)[nH]4)C3)cc2)c1 (stereo not drawn)	HEK cytotox 25.1µM, NPR1 antag 11.2µM, NIH3T3 tox 28.2µM! | NPR1 antag cnf 17.2µM | NPR2 antag 21.7µM | FLuc counter inactive | GloSensor ctrl 17.2µM
COc1cccc(CN2C(=O)CCCCC2C(=O)NCCc2ccc(OC)c(OC)c2)c1 (stereo not drawn)	none (no result: NPR1 antag, FLuc inh)
Cc1nn(-c2ccccc2)c2c1C(C)N(CC1CN([S+](=O)([O-])c3cccs3)C1)C2=O (stereo not drawn)	HEK cytotox inconclusive (no result: GPT2 inhibitor, NPR1 antag, FLuc inh)
Cn1nc(C(=O)NC2CC2)c2c1CN(C(=O)Cc1cccc(F)c1)C2	none (no result: NPR1 antag, FLuc inh)
C[S+](=O)([O-])NC1CCCN(c2ccnc3ccnn23)C1 (stereo not drawn)	none (no result: NPR1 antag, FLuc inh)
CCOc1ccc(C(=O)NC2CCN(c3cnn(CC)c(=O)c3)CC2)cc1	NIH3T3 tox 28.2µM | NPR1 antag cnf inactive | NPR2 antag inactive | FLuc counter inactive | GloSensor ctrl inconclusive
Cc1ccc(-n2nc(C)c([C@H]3C=C[C@@H](OC(=O)N[C@H](C)c4ccccc4)C3)c2C)cc1Cl	HEK cytotox inconclusive, NIH3T3 tox inconclusive
O=C(NCCn1cccc1-c1nc(-c2ccc3c(c2)OCO3)no1)c1ccc(F)cc1	HEK cytotox inconclusive, NPR1 antag inconclusive, FLuc inh inconclusive, NIH3T3 tox inconclusive
O=C(O)[C@@H]1C[C@H]2C[C@@H](CCc3nn[nH]n3)CC[C@H]2CN1	none (no result: HEK cytotox, NPR1 antag, FLuc inh, NIH3T3 tox)
COc1ccccc1C(=O)NCCNC(=O)c1cccc(-c2ncccc2C#N)c1	HEK cytotox inconclusive, NIH3T3 tox inconclusive (no result: NPR1 antag, FLuc inh)
Cc1ccc(OCC(=O)N2CC(Oc3ccc(-c4noc(-c5ccccc5)n4)cc3)C2)cc1	none (no result: NPR1 antag, FLuc inh)
CSc1ccc(-c2cccc(C(=O)NCC(=O)NCc3cccs3)c2)cc1	HEK cytotox inconclusive, NIH3T3 tox inconclusive (no result: NPR1 antag, FLuc inh)
COc1ccc(-n2nc3n(c2=O)CCN(C(=O)c2ccccc2)C3)cc1	none (no result: NPR1 antag, FLuc inh)
